The record followed here is PubChem BioAssay (Tox21).

The structures appear in SMILES notation. Values without a mark were called inactive. Inconclusive results are not listed. Calls of active or inactive are those of the source. Unless noted, calls follow the shape of the dose curve; as a rule, active = well fitted curve in the direction sought with a large enough effect in the repeat runs; inconclusive = weak or mixed curves; inactive = no such curve, though single readings can be large; an effect the other way counts as inactive or inconclusive.

Test [1] can be described thus: qHTS assay to test for compound auto fluorescence at 535 nm (green) in HEK293 cells (AID 720680). A general note: Quantitative high-throughput screening tests each substance at several concentrations.
Test [2] in a line: qHTS assay to test for compound auto fluorescence at 535 nm (green) in HEK293 cell free culture (AID 720682). Summed up:
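Read-out: 485/535 nm fluorescence intensity, calibrated against fluorescein. Medium only (DMEM + 10% FBS, no cells); test compound or DMSO vehicle added by pintool before plate reading.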

Test [3] in a line: qHTS assay to test for compound auto fluorescence at 590 nm (red) in HEK293 cell free culture (AID 720683). Put shortly:
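Tox21 10K library compounds were pinned into cell-free DMEM with 10% FBS and fluorescence was read at excitation 540 nm. Activity is expressed as Rose Bengal sodium equivalency.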

A short description of test [4]: qHTS assay to test for compound auto fluorescence at 590 nm (red) in HepG2 cell free culture (AID 720684). Put shortly: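 Red fluorescence (540 nm excitation, 590 nm emission) was measured after compound transfer into cell-free MEM supplemented with 10% FBS. Values are equivalencies against Rose Bengal sodium.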
Test [5] in a line: qHTS assay to test for compound auto fluorescence at 535 nm (green) in HepG2 cell free culture (AID 720686).
The nature of test [6]: qHTS assay to test for compound auto fluorescence at 460 nm (blue) in HepG2 cells (AID 720687). Summed up:
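Cells (2,000/well in MEM with 10% FBS) attached overnight at 37 C, then were exposed to compound or DMSO for 1 hr at 37 C, 5% CO2. Fluorescence read at Ex/Em 405/460 nm, expressed as triamterene-equivalent signal.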

In test [7] the target is Glucocorticoid receptor (Homo sapiens) (UniProt P04150). Briefly: qHTS assay to identify small molecule agonists of the glucocorticoid receptor (GR) signaling pathway (AID 720691; active = well fitted activation curve with a large enough effect in the signal ratio in the repeat runs, not every such curve was filed as active; the % refers to the signal ratio). Put shortly:
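GR-bla HeLa cells carrying a GRE-driven beta-lactamase reporter, exposed to compounds for 18 h at 37 C. Reporter activation read as fluorescence after 2 h with LiveBLAzer B/G FRET substrate at room temperature.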

The target is the same in test [8]. Briefly: qHTS assay to identify small molecule antagonists of the glucocorticoid receptor (GR) signaling pathway (AID 720692; active = well fitted inhibition curve with a large enough effect in the signal ratio in the repeat runs, not every such curve was filed as active; the % refers to the signal ratio). Summed up:
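GR-bla HeLa cells carrying a GRE-driven beta-lactamase reporter received compound after 4 h plating, then dexamethasone (5 nM final). After 18 h at 37C, the FRET substrate was loaded for 2 h at room temperature and fluorescence read.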

A short description of test [9]: qHTS assay to identify small molecule antagonists of the glucocorticoid receptor (GR) signaling pathway - cell viability counter screen (AID 720693). Also: nearly all actives have a fitted effect of over 55% in size.
Test [10] in a line: qHTS assay for identifying genotoxic compounds that show differential cytotoxicity against isogenic chicken DT40 cell lines with known DNA damage response pathways - wild type cell line (AID 743012). Also: nearly all actives have a fitted effect of over 60% in size. Also: potency is read from the fitted curve at half-maximal effect. Summed up:
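Wild-type DT40 cells (300/well) exposed to compounds for 40 hours at 37 C/5% CO2. Viability read by CellTiter-Glo luminescence after 30 min at room temperature.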

Test [11] is described as follows: qHTS assay for identifying genotoxic compounds that show differential cytotoxicity against isogenic chicken DT40 cell lines with known DNA damage response pathways - Rev3 mutant cell line (AID 743014). Also: nearly all actives have a fitted effect of over 55% in size. Also: potency is read from the fitted curve at half-maximal effect.
The nature of test [12]: qHTS assay for identifying genotoxic compounds that show differential cytotoxicity against isogenic chicken DT40 cell lines with known DNA damage response pathways - Rad54/Ku70 mutant cell line (AID 743015). Also: nearly all actives have a fitted effect of over 60% in size. Also: potency is read from the fitted curve at half-maximal effect.
A short description of test [13]: qHTS assay to identify small molecule antagonists of the androgen receptor (AR) signaling pathway - cell viability counter screen (AID 743033; also: nearly all actives have a fitted effect of over 45% in size).
Test [14] can be described thus: qHTS assay to identify small molecule antagonists of the androgen receptor (AR) signaling pathway using the MDA cell line - cell viability counter screen (AID 743041; also: nearly all actives have a fitted effect of over 45% in size). Put shortly:
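MDA-kb2 AR-luc human breast carcinoma cells (MMTV-luciferase, AR/GR responsive) were treated with compounds plus R1881 agonist for 16 h at 37 °C. Viability was read as CellTiter-Fluor fluorescence in the same wells as the reporter assay.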

A short description of test [15]: qHTS assay to test for compound auto fluorescence at 460 nm (blue) in HEK293 cell free culture (AID 720681). Put shortly:
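Test compounds were pinned into cell-free culture medium (DMEM with 10% FBS) and fluorescence was read directly at Ex/Em 405/460 nm. Signals were expressed as fluorescence equivalents of triamterene, with DMSO vehicle as control.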

A short description of test [16]: qHTS assay to test for compound auto fluorescence at 460 nm (blue) in HepG2 cell free culture (AID 720685). Summed up: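 Compound (23 nL) or DMSO pinned into cell-free MEM with 10% FBS; blue fluorescence read at 405/460 nm excitation/emission, expressed as auto-fluorescence equivalency to triamterene.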
For test [17], the target named is Androgen receptor (Homo sapiens) (UniProt P10275). The experiment in a line: qHTS assay to identify small molecule antagonists of the androgen receptor (AR) signaling pathway (AID 743035; active = well fitted inhibition curve with a large enough effect in the signal ratio in the repeat runs, not every such curve was filed as active; the % refers to the signal ratio). Put shortly: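 HEK293 cells stably carrying UAS-beta-lactamase reporter, 2,000/well, given compounds plus R1881 agonist and incubated 16 h at 37C. LiveBLAzer B/G FRET substrate then added for 2 h at room temperature before fluorescence reading.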

The target is the same in test [18]. Briefly: qHTS assay to identify small molecule agonists of the androgen receptor (AR) signaling pathway (AID 743036; active = well fitted activation curve with a large enough effect in the signal ratio in the repeat runs, with a control signal flat, not every such curve was filed as active; the % refers to the signal ratio). Summed up:
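HEK293 cells stably carrying a UAS-driven beta-lactamase reporter (GeneBLAzer AR-UAS-bla-GripTite) were plated at 2,000 cells/well, rested 4 h at 37C, then exposed to compounds in DMSO for 16 h. LiveBLAzer B/G FRET substrate was added for 2 h at room temperature; fluorescence read.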

For test [19] the target is unchanged. Briefly: qHTS assay to identify small molecule agonists of the androgen receptor (AR) signaling pathway using the MDA cell line (AID 743040; also: nearly all actives have a fitted effect of over 20% in size). Put shortly:
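MDA-kb2 breast carcinoma cells stably carrying an MMTV-driven luciferase reporter (AR- and GR-responsive) were seeded and held 5 h at 37C, 0% CO2, then exposed to compounds in DMSO for 16 h. Luminescence was read 30 min after ONE-Glo addition.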

Test [20] shares this target. The experiment in a line: qHTS assay to identify small molecule antagonists of the androgen receptor (AR) signaling pathway using the MDA cell line (AID 743042; also: nearly all actives have a fitted effect of over 55% in size). Summed up: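 MDA-kb2 cells (human breast carcinoma, stably carrying an MMTV-luciferase reporter responsive to AR and GR) were plated at 3,000 cells/well and preincubated 5 hr at 37C, then given compound plus R1881 agonist for 16 h. ONE-Glo luminescence was read.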
% is scaled to controls: 0 for no effect and ±100 for the full control effect.

Androgen receptor (Homo sapiens), sequence (P10275 whole entry, looked up): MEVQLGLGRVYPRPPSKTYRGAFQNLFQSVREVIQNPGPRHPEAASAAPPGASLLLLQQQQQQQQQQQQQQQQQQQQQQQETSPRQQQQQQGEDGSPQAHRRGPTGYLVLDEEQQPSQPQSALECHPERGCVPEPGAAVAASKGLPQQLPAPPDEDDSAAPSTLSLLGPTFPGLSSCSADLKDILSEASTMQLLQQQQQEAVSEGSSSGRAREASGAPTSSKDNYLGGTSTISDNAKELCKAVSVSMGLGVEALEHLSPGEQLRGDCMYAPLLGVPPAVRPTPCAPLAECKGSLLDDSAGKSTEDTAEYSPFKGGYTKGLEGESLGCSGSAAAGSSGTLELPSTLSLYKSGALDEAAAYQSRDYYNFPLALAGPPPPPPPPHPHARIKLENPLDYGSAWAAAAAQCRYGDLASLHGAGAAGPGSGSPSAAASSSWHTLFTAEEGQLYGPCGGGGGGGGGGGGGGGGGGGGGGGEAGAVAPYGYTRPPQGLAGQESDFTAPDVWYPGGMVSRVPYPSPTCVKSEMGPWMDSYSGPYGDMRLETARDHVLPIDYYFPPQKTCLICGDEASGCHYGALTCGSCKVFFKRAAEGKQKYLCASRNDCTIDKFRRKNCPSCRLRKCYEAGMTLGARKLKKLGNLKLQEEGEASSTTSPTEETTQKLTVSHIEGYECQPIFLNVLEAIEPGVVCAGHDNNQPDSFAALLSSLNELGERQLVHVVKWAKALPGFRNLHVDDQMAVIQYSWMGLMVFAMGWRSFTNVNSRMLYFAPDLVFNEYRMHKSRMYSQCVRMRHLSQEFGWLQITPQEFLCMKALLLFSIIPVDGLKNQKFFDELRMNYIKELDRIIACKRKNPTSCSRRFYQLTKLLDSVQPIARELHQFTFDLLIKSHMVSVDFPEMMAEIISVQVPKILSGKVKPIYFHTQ
Glucocorticoid receptor (Homo sapiens), sequence (P04150 whole entry, looked up): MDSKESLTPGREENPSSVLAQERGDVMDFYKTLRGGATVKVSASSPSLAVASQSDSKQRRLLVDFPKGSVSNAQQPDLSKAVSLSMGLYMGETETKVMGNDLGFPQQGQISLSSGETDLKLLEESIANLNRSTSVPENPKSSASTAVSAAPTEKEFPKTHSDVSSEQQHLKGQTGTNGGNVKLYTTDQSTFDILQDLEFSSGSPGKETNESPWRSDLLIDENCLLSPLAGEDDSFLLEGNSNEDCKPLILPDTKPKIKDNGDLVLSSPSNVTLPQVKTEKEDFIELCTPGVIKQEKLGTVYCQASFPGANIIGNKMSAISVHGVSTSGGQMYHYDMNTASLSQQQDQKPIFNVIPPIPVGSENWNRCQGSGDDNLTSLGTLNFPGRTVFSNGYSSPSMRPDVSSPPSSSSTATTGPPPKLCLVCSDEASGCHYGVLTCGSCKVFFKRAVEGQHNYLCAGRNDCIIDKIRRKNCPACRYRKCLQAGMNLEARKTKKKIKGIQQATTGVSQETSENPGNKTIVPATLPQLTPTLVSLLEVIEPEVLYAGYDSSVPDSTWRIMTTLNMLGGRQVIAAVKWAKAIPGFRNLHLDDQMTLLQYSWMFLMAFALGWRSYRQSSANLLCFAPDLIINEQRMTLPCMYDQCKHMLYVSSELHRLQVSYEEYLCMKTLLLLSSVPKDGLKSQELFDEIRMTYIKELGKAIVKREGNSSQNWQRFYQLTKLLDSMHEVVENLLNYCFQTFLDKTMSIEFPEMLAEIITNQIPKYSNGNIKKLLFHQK

Regarding `O=S(=O)(O)c1ccc2cc(O)c(S(=O)(=O)O)cc2c1`, the compound was classed as inactive in [1], in test [2], in [3], in test [4], in test [5] and in test [6]. Besides, the compound was classed as inactive in test [8] and in [9]. Also, the Potency result in test [7], in test [10], in test [11], in test [12], in test [13] and in test [14] was “inactive” each time.
Take `CC(C)=O`: the compound was called inactive in test [1], in test [15], in [2], in test [3], in test [4] and in test [16]. Further, the outcome in test [5], in test [18] and in test [19] was inactive. In addition, the Potency result in test [10], in [11], in test [12], in test [13], in [17] and in test [14] was “inactive” throughout. Besides, in [20], the Potency entry was “inactive”.
For `COC(=O)c1ccccc1C(=O)c1ccc(OCCN2CCCCC2)cc1`, the call in test [1], in [15], in test [2], in test [3], in test [4] and in test [16] was inactive. Further, the result in [5] and in test [9] was inactive. For the same compound, the Potency was 1880 nM (active) in [10], 1060 nM (active) in test [11] and 2110 nM (active) in [12]. The Potency entry in test [13] and in [14] was “inactive” throughout.
As for `O=C(OCC(COC(=O)c1cccnc1)(COC(=O)c1cccnc1)COC(=O)c1cccnc1)c1cccnc1`, the compound was classed as inactive in test [1], in test [15], in [2], in test [3], in [4] and in [16]. Moreover, the compound was classed as inactive in test [5], in test [8], in test [18] and in test [19]. The Potency result in test [7], in [10], in test [11], in [12], in test [13] and in test [17] was “inactive” in each case. The Potency result in [14] and in test [20] was “inactive” in each case.
As to `COCCOCCOCCOCCO`, the call in test [1], in test [15], in test [2], in [3], in [4] and in test [16] was inactive. The compound was classed as inactive in test [5], in test [9], in test [18] and in test [19]. The Potency entry in test [10], in test [11], in [12], in test [13], in test [17] and in test [14] was “inactive” each time. For the same compound, the Potency entry in test [20] was “inactive”.
On to `O=C1c2ccccc2C(=O)c2cc(S(=O)(=O)O)ccc21`, for which the outcome in test [1], in test [15], in test [2], in [3], in test [4] and in test [16] was inactive. Besides, the compound was called inactive in [5], in test [8] and in test [9]. For the same compound, the Potency result in [7], in [10], in test [12], in test [13] and in test [14] was “inactive” in each case.
`CCOC(=O)[C@H](CCc1ccccc1)N[C@@H](C)C(=O)N1C(=O)N(C)C[C@H]1C(=O)O`: the compound was called inactive in test [1], in test [15], in [2], in test [3], in test [4] and in [16]. In addition, the result in [5] and in test [9] was inactive. The Potency result in [10], in test [12], in [13] and in [14] was “inactive” in each case.
On to `CC1=C(C(=O)O)N2C(=O)[C@@H](NC(=O)[C@H](N)c3ccc(O)cc3)[C@H]2SC1`, for which the fluorescence, % of fluorescein in test [1] was 0.159% [at 18.6 µM]. The fluorescence, % of fluorescent control in [15] is 0.558% [at 18.6 µM]; in test [3] it was -0.034% [at 18.6 µM]; in [16] it was 0.197% [at 18.6 µM]. The activity change in [2] was 0.0539% [at 18.6 µM]. The fluorescence, % of Rose Bengal in test [4] was -0.146% [at 18.6 µM]. Also, the fluorescence, % of fluorescein control in test [5] was 0.179% [at 18.6 µM]. Moreover, the Potency result in test [7], in test [10], in test [11], in test [12], in test [13] and in [14] was “inactive” in each case. Also, the result in test [8] and in test [9] was inactive.
On to `CCOC(=O)c1ccc(OC(=O)CCCCCN=C(N)N)cc1`, for which the fluorescence, % of fluorescein in test [1] is -0.102% [at 18.6 µM]. Further, the fluorescence, % of fluorescent control in [15] is -0.0274% [at 18.6 µM]; in [3] it was 0.226% [at 18.6 µM]; in [16], 0.0222% [at 18.6 µM]. For the same compound, the activity change in test [2] was -0.162% [at 18.6 µM]. Besides, the fluorescence, % of Rose Bengal in test [4] was -0.0877% [at 18.6 µM]. In [5], the fluorescence, % of fluorescein control was -0.0655% [at 18.6 µM]. For the same compound, in [9], the call was inactive. The Potency result in test [14] is “inactive”.
In the case of `COc1ccc(Br)c(C)c1`, the compound was classed as inactive in [1], in [15], in test [2], in test [3], in test [4] and in test [16]. Further, the call in test [5] was inactive. Further, the Potency result in [10], in test [11], in test [12], in test [13] and in test [14] was “inactive” throughout.
Regarding `COc1cc(N)ccc1C`, the outcome in [1], in test [15], in test [2], in test [3], in test [4] and in test [16] was inactive. Also, the compound was classed as inactive in test [5], in test [8] and in test [9]. Moreover, the Potency result in test [7], in test [10], in test [12], in test [13] and in test [14] was “inactive” each time.
Regarding `Oc1cn2c(n1)Nc1ccc(Cl)c(Cl)c1C2`, the compound was called inactive in [1], in test [15], in test [2], in test [3], in [4] and in test [16]. The outcome in [5], in test [9], in test [18] and in test [19] was inactive. Further, the Potency result in test [7], in test [10], in test [11], in test [12], in test [13] and in [17] was “inactive” throughout. The Potency entry in [14] and in test [20] was “inactive” throughout.
`c1ccc2c(c1)ccc1c3ccccc3ccc21`: the outcome in test [1], in test [15], in [2], in test [3], in test [4] and in [16] was inactive. The outcome in [5] was inactive. The Potency result in test [10], in [11], in test [12], in test [13] and in test [14] was “inactive” each time.
